According to PubChem BioAssay (Tox21):
Records with an inconclusive call do not appear. Where a call stands in place of a potency, no number is given. Activity calls are given as the source filed them. The call rests on the fitted dose curve.

Target: Beta-2 adrenergic receptor (Homo sapiens) (UniProt P07550)
Assay: Adrenergic beta2 receptor (ADRB2) small molecule agonists, cell-based qHTS assay (AID 1963593);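 on activation: CHO cells stably overexpressing human ADRB2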
In short: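 CHO cells stably over-expressing ADRB2 were plated overnight at 37C, then dosed with compounds plus a stimulation mix containing 100uM IBMX and 25uM Ro-20-1724 for 0.5hr at room temperature. cAMP was measured by HTRF competition, 1hr.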
Potency means the concentration at half of the fitted maximal effect.

Chain of Beta-2 adrenergic receptor (Homo sapiens) (P07550 whole entry, looked up): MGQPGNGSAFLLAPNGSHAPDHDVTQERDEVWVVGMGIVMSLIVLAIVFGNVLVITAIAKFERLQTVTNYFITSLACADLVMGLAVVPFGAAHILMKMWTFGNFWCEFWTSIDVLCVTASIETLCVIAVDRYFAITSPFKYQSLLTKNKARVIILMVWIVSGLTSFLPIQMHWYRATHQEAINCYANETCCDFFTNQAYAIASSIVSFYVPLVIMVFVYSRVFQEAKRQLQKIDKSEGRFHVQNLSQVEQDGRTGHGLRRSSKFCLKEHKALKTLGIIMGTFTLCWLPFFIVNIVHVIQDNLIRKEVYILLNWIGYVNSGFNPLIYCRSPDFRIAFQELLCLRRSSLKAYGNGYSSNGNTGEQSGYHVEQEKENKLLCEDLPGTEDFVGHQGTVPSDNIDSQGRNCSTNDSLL

Compound | Potency | activation
CCCCc1ccc2c(n1)[C@@H](c1ccc(OC)cc1C[C@H](C)C(=O)O)[C@H](C(=O)O)[C@H]2c1ccc2c(c1)OCO2 | inactive | 
CN1CCN(CC(=O)N2c3ccccc3C(=O)Nc3cccnc32)CC1 |  | -0.465% [at 8.39 µM] (inactive)
CCN(CC)CCOc1ccc(Cc2ccccc2)cc1 | inactive | 
CCc1nccnc1CC | inactive | 
CCc1cccc(CC)c1 | inactive | 
COc1cccc(O)c1 | inactive | 
OCCCO | inactive | 
O=C1OC(=O)c2cc([N+](=O)[O-])ccc21 | inactive | 
O=C1c2ccccc2C(=O)C1c1ccc(Br)cc1 | inactive | 
ClCCl | inactive | 
O=C(Cn1ccnc1[N+](=O)[O-])NCCO | inactive | 
CCC1C(=O)OCC1Cc1cncn1C (centres undefined) | inactive | 
CCC(C(=O)OCCN(CC)CC)c1ccccc1 (centres undefined) | inactive | 
CCCCCCC | inactive | 
C[C@@H]1CN(CCCn2c3ccccc3c3ccccc32)C[C@H](C)N1 | inactive | 
CC(CN1CC(=O)NC(=O)C1)N1CC(=O)NC(=O)C1 (centres undefined) | inactive | 
CCCCN(C)C | inactive | 
COc1ccc2[nH]c(S(=O)Cc3ncc(C)c(OC)c3C)nc2n1 (centres undefined) | inactive | 
Cc1ccc2c(c1)C(=O)c1ccccc1C2=O | inactive | 
O=C(O)c1cccc(O)c1 | inactive | 
c1ccc(CC2=NCCN2)cc1 | inactive | 
CCN(CC)CCOc1ccc(C(O)(Cc2ccc(Cl)cc2)c2ccc(C)cc2)cc1 (centres undefined) | inactive | 

Compound | Potency | activation
CCCCCc1ccc(N)cc1 | inactive | 
O=C(Nc1ccc2c(O)c(N=Nc3ccc(N=Nc4ccc(S(=O)(=O)O)cc4)cc3)c(S(=O)(=O)O)cc2c1)c1ccccc1 | inactive | 
CCOC(=O)[C@H](O)[C@@H](O)C(=O)OCC | inactive | 
C(=C/c1ccccc1)/c1ccccc1 | inactive | 
CCCCOc1ccc(C(=O)CCN2CCCCC2)cc1 | 13.3 µM (active) | 
CC(=O)CC(C)C | inactive | 
O[C@@H]1CO[C@H]2[C@@H]1OC[C@@H]2O | inactive | 
CCCCOc1cc(C(=O)OCCN(CC)CC)ccc1N | inactive | 
O=P(O)(O)OCC(O)CO (centres undefined) | inactive | 
Cc1cc(NS(=O)(=O)c2ccc(N)cc2)nc(C)n1 | inactive | 
CCOC(=O)C(=O)CCCCCCl | inactive | 
C[N+]1(C)CCC(=C(c2ccccc2)c2ccccc2)CC1 | inactive | 
Clc1cc(Cl)cc(Cl)c1 | inactive | 
CC(=O)N(CC(=O)N(C)C)c1ccccc1 | inactive | 
Nc1ccc(S(=O)(=O)Nc2ccccn2)cc1 | inactive | 
CCN(CC)CCOCCOC(=O)C1(c2ccccc2)CCCC1 | inactive | 
CCCCCCCCCCCc1ccccc1 | inactive | 
Nc1c2c(nc3c1CCC3)CCCC2 | inactive | 
CN(C)C(=O)CNC(=O)Cc1ccccc1 | inactive | 
O=C(O)C1CCC1 | inactive | 
CN1Cc2cc(C(=O)N3CCC(C4CCNCC4)CC3)ccc2N[C@@H](CC(=O)O)C1=O | inactive | 
CCCCOC(=O)CC | inactive | 
